Laboratory results published in PubChem BioAssay.
The source made the active and inactive calls. Unless noted, how the calls were made is not given here.

Tests used:
[1] = HepG2 liver cancer cell viability effects, profiling panel, resazurin fluorescence, 24 h, PK04 Diversity Set (AID 1172); conditions: higher = more signal
[2] = basal S. cerevisiae growth modulation, no modifier, primary screen, OD600, strain BY4716, 24 h, basal condition (AID 1173); conditions: OD600, 24 h, higher = more signal, called active from +8 up or from −8 down
[3] = MM1S myeloma cell viability, profiling panel, resazurin fluorescence, basal, 24 h, PK04 Diversity Set (AID 1174); conditions: higher = more signal, called active from +8 up or from −8 down;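 further: MM1S multiple myeloma cell line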
[4] = biological target: Dihydroorotate dehydrogenase (quinone), mitochondrial (Plasmodium falciparum (isolate 3D7)) (UniProt Q08210); assay: PfDHODH enzyme inhibitors, primary screen, biochemical, C-terminal His tag, absorbance 600 nm (AID 1175); conditions: DCIP absorbance 600 nm, higher = more signal, called active from +8 up or from −8 down;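 further: recombinant parasite enzyme with a five histidine tag at its C terminus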
[5] = P. aeruginosa biofilm formation inhibitors, primary screen, strain PAO1, LB-PBS medium, absorbance 600 nm (AID 1176); conditions: P. aeruginosa PAO1 growth/biofilm, A600, 12 h; higher = more signal
[6] = S. cerevisiae RM11-1a growth modifiers, primary screen, strain RM11-1a, OD600, basal, 24 h (AID 1177); conditions: OD600, 24 h, higher = more signal, called active from +8 up or from −8 down;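 further: cultures grown under basal conditions with no added stressor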
[7] = E. coli acrAB mutant growth effects, primary screen, E. coli filamentation inducers, strain DRC39, OD650, 24 h (AID 1178); conditions: higher = more signal, called active from +8 up or from −8 down;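 further: growth measured as culture turbidity by optical density at 650 nm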
[8] = E. coli acrAB mutant growth effects, primary screen, E. coli filamentation inducers, strain DRC39, OD650, 48 h (AID 1179);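 further: screen aims at cell division blockers that make cells filament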; conditions: E. coli DRC39 delta-acrAB growth, higher = more signal, called active from +8 up or from −8 down
[9] = RPMI8226 myeloma cell viability, profiling panel, resazurin fluorescence, basal, 24 h, PK04 Diversity Set (AID 1180); conditions: higher = more signal;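 further: RPMI8826 multiple myeloma cell line at 5000 cells per well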
[10] = biological target: E3 ubiquitin-protein ligase XIAP (Homo sapiens) (UniProt P98170); assay: XIAP binders, primary screen, biophysical, small-molecule microarray, fluorescence 635 nm (AID 1181); conditions: small-molecule microarray binding, higher = more signal;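 further: score merges 667 nm emission and signal to noise over triplicate slides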
[11] = system: XIP peptide (Xip251-270) binding; assay: small-molecule binders of XIP peptide, primary screen, biochemical, small-molecule microarray, fluorescence 635/667 nm, 0.1 µg/mL protein (AID 1182); conditions: fluorescent protein binding, 635 nm, higher = more signal, called active from +8 up or from −8 down
XIP peptide (Xip251-270) = assay: small-molecule binders of XIP peptide, primary screen, biochemical, small-molecule microarray, fluorescence 635/667 nm, 0.5 µg/mL protein (AID 1183); conditions: small-molecule microarray binding, fluorescence 635 nm; higher = more signal
[12] = Plasmodium falciparum growth inhibition, primary screen, strain 3D7, DAPI fluorescence, 100 nL (AID 1184);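 further: parasites grown inside human red blood cells in medium with human serum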; conditions: P. falciparum 3D7 growth, 3 d, higher = more signal
[13] = biological target: Homeobox protein Hox-A13 (Mus musculus) (UniProt Q62424); assay: inhibitors of HoxA13-DNA binding, primary screen, biochemical, fluorescence polarization, labeled oligonucleotide (AID 1185); conditions: 15 min, higher = more signal, called active from +8 up or from −8 down
[14] = inhibitors of hydroxyurea-induced Chk1 phosphorylation, primary screen, imaging, HeLa, phospho-Chk1 antibody, percent positive cells (AID 1186); conditions: hydroxyurea-induced phospho-Chk1 immunofluorescence imaging, higher = more signal
[15] = inhibitors of hydroxyurea-induced Chk1 phosphorylation, primary screen, imaging, HeLa, phospho-Chk1 nuclear intensity (AID 1187); conditions: hydroxyurea-induced phospho-Chk1 immunofluorescence imaging, higher = more signal

Sequence of Homeobox protein Hox-A13 (Mus musculus) (Q62424 whole entry, looked up): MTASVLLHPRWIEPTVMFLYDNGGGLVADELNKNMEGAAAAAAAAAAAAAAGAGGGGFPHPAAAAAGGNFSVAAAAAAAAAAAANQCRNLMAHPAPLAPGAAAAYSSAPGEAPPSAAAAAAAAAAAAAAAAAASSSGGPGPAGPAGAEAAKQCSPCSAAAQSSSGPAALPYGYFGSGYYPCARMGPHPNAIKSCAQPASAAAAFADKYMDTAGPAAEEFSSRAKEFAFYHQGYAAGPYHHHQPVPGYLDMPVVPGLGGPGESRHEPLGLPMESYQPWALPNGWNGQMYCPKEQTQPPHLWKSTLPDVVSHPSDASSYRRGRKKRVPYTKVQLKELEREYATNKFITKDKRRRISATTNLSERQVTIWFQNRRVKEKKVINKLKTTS
Sequence of E3 ubiquitin-protein ligase XIAP (Homo sapiens) (P98170 whole entry, looked up): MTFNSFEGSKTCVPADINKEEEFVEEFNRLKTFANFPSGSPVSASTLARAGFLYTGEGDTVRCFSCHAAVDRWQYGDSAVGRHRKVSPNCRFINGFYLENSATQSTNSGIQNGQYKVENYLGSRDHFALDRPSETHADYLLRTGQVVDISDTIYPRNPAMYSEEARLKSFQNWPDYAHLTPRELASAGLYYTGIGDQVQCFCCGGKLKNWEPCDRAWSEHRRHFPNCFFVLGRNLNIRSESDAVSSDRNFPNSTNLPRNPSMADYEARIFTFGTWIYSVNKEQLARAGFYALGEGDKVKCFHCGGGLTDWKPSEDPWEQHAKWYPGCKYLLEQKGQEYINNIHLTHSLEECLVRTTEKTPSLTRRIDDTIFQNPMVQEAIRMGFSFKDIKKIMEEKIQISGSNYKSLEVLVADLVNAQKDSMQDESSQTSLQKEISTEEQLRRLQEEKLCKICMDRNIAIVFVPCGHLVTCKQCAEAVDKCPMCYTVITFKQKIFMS
Sequence of Dihydroorotate dehydrogenase (quinone), mitochondrial (Plasmodium falciparum (isolate 3D7)) (Q08210 whole entry, looked up): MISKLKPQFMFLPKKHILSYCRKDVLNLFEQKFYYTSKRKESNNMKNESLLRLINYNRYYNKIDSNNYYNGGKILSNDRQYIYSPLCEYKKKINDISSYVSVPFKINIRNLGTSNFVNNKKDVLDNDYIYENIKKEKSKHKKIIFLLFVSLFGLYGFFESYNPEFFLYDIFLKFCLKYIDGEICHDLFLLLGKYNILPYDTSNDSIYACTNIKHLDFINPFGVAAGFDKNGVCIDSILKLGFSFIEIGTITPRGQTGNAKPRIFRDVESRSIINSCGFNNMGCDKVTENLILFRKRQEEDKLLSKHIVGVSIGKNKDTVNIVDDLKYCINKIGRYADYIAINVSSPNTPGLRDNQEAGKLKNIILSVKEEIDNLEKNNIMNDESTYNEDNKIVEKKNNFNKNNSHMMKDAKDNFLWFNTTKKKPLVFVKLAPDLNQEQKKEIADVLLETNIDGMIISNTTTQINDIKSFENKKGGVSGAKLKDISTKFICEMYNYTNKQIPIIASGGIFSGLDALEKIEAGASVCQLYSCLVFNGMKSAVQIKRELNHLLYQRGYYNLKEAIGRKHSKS

SMILES | z-score [1] | z-score [2] | z-score [3] | composite z-score [4] | z-score [5] | z-score [6] | z-score [7] | z-score [8] | z-score [9] | composite z-score [10] | composite z-score [11] | composite z-score (XIP peptide (Xip251-270)) | z-score [12] | z-score [13] | z-score [14] | z-score [15]
COCCCNC(=O)[C@@]1(CCC(=O)OC(C)(C)C)COC(c2ccc(OCCCO)cc2)=N1 | 1.18 | -0.579 (inactive) | 1.27 (inactive) | -0.176 (inactive) | -0.978 (inactive) | -0.561 (inactive) | 0.391 (inactive) | 0.624 (inactive) | 0.928 | -0.0272 | 0.192 (inactive) | 0.732 | -0.547 | -5.74 (inactive) | -0.0385 (inactive) | 0.304 (inactive)
[N-]=[N+]=Nc1ccccc1C[C@]1(C(=O)N2CCOCC2)N=C(c2ccc(OCCCO)cc2)O[C@H]1c1ccccc1N=[N+]=[N-] | -1.37 | -2.51 (inactive) | -3.41 (inactive) | -0.481 (inactive) | -0.444 (inactive) | 0.275 (inactive) | 1.16 (inactive) | 2.48 (inactive) | -2.65 | 0.446 | 0.986 (inactive) | 0.721 | -2.32 | -3.58 (inactive) | -1.46 (inactive) | -2.06 (inactive)
O=C(O)[C@H](Cc1ccccc1)n1cc(C2(O)CCCCC2)nn1 | -0.466 | -0.415 (inactive) | -0.625 (inactive) | -1.6 (inactive) | 0.055 (inactive) | -0.563 (inactive) | -0.128 (inactive) | -0.477 (inactive) | -0.88 | -0.0668 | -0.0467 (inactive) | 0.0248 | 0.074 | -1.04 (inactive) | 0.402 (inactive) | -0.535 (inactive)
C=C1C(=O)C=C2CN(C(=O)c3ccccc3)[C@@](Cc3ccc(OC)cc3)(C(=O)OC)[C@@H]12 | -0.187 | 1.33 (inactive) | -1.82 (inactive) | 0.046 (inactive) | 0.964 (inactive) | 0.468 (inactive) | -0.624 (inactive) | -0.841 (inactive) | -4.1 | 0.107 | 0.187 (inactive) | 0.691 | -1.17 | -3.61 (inactive) | 0.395 (inactive) | 0.354 (inactive)
COC(=O)[C@@]1(Cc2ccc(F)cc2)[C@H]2c3cc(C(=O)N(C)C)n(CCc4ccc(O)c(O)c4)c3C[C@H]2CN1C(=O)c1ccccc1 | 0.515 | 0.634 (inactive) | -1.01 (inactive) | -0.137 (inactive) | -0.154 (inactive) | 0.232 (inactive) | -0.0718 (inactive) | 0.157 (inactive) | -0.834 | 0.122 | -0.574 (inactive) | 0.162 | 0.162 | -3.03 (inactive) | -0.361 (inactive) | 0.0787 (inactive)
CN(C)CCCNC(=O)[C@@]1(Cc2ccccc2I)c2ccccc2C(=O)N(C2CCCCC2)[C@H]1c1ccc(CO)cc1 | -6.39 | -8.03 (active) | -8.24 (active) | 0.201 (inactive) | 0.36 (inactive) | 0.996 (inactive) | 0.675 (inactive) | -0.707 (inactive) | -6.58 | 0.223 | 0.645 (inactive) | 0.611 | -1.61 | 0.846 (inactive) | -0.332 (inactive) | -0.621 (inactive)
CC(C)=C1C(=O)C(c2ccccc2)=C2CN3C(=O)N(CCc4ccccc4)C(=O)[C@]3(C)[C@H]21 | -0.823 | -0.0416 (inactive) | -1.56 (inactive) | -0.757 (inactive) | -0.0424 (inactive) | 0.119 (inactive) | -0.575 (inactive) | -0.456 (inactive) | -1.52 | 0.387 | 0.254 (inactive) | 0.295 | 0.127 | -3.12 (inactive) | -0.0061 (inactive) | 0.467 (inactive)
O=C1O[C@@H](c2ccccc2)[C@@H](c2ccccc2)N2[C@@H](c3ccccc3OCCO)[C@]3(C(=O)Nc4ccc(C#CCCO)cc43)[C@@H](C(=O)NC[C@H](O)c3ccccc3)[C@H]12 | 0.5 | 1.29 (inactive) | 0.253 (inactive) | 0.873 (inactive) | 0.614 (inactive) | 2.96 (inactive) | 0.797 (inactive) | 0.367 (inactive) | -2.7 | -0.0669 | 0.798 (inactive) | 0.816 | -1.81 | -3.98 (inactive) | 0.0469 (inactive) | 0.144 (inactive)
Cc1ccc(S[C@]2(C(=O)NCCCN(C)C)CC(=O)N(C3Cc4ccccc4C3)[C@@H]2c2ccc(CO)cc2I)cc1 | -0.595 | -3.43 (inactive) | -2.99 (inactive) | 0.505 (inactive) | 0.531 (inactive) | 0.609 (inactive) | -0.605 (inactive) | -0.623 (inactive) | -2.37 | -0.0999 | -0.261 (inactive) | 0.315 | -0.235 | -3.61 (inactive) | 0.721 (inactive) | 0.848 (inactive)
COC(=O)[C@@]1(Cc2ccccc2)[C@H]2c3cc(C(=O)N4CCCC4)n(Cc4ccc(OC)c(OC)c4)c3C[C@H]2CN1C(=O)c1ccccc1 | 0.181 | 1.58 (inactive) | -0.466 (inactive) | 0.263 (inactive) | 0.0944 (inactive) | 1.72 (inactive) | -0.372 (inactive) | 0.352 (inactive) | -0.172 | 0.0589 | 0.633 (inactive) | 0.0643 | -1.32 | -4.87 (inactive) | 0.243 (inactive) | 0.282 (inactive)
CN(C)CCCC[C@@H]1NC(=O)[C@H]2C[C@@H](C(=O)O)[C@@H](c3ccc(O)cc3)N2C1=O | -0.401 | -1.23 (inactive) | 0.41 (inactive) | -0.676 (inactive) | 1.5 (inactive) | -0.304 (inactive) | 0.679 (inactive) | -0.454 (inactive) | -0.34 | 2.02 | 3.67 (inactive) | 0.843 | -0.947 | -1.63 (inactive) | 0.7 (inactive) | 0.571 (inactive)
[N-]=[N+]=Nc1ccccc1C[C@@]1(C(=O)NCc2ccccc2)N=C(c2ccc(OCCCO)cc2)O[C@@H]1c1ccccc1N=[N+]=[N-] | -0.664 | -0.353 (inactive) | -2.18 (inactive) | 0.366 (inactive) | 0.689 (inactive) | 0.105 (inactive) | 0.969 (inactive) | -0.289 (inactive) | -2.89 | -0.113 | 1.46 (inactive) | 0.729 | -2.76 | -0.454 (inactive) | -0.747 (inactive) | -1.1 (inactive)
CC(C)N1C(=O)c2ccccc2[C@](C)(C(=O)NCC(F)(F)F)[C@@H]1c1ccc(CO)cc1 | -0.116 | -1.3 (inactive) | 0.117 (inactive) | -0.172 (inactive) | -0.618 (inactive) | -0.613 (inactive) | 0.558 (inactive) | -0.0513 (inactive) | 1.45 | -0.0195 | 0.112 (inactive) | 0.464 | -0.805 | -1.98 (inactive) | 0.256 (inactive) | 0.462 (inactive)
CN(C)CCCNC(=O)[C@@H]1c2ccccc2C(=O)N(Cc2ccccc2C(F)(F)F)[C@H]1c1ccc(CO)cc1 | 0.788 | -0.779 (inactive) | 0.744 (inactive) | -0.0587 (inactive) | -0.534 (inactive) | 0.171 (inactive) | 0.858 (inactive) | 0.783 (inactive) | 0.7 | -0.0344 | -0.638 (inactive) | 0.0067 | -0.944 | -2.62 (inactive) | -0.316 (inactive) | -0.164 (inactive)
COCCOC(=O)N1C(=O)[C@@]2(c3cc(C#Cc4ccc(OC)cc4)ccc31)[C@H](c1ccc(OCCO)cc1)N1[C@H](c3ccccc3)[C@H](c3ccccc3)OC(=O)[C@H]1[C@@H]2C(=O)NC[C@H](O)c1ccccc1 | -0.234 | 3.05 (inactive) | -0.486 (inactive) | -1.12 (inactive) | 5.17 (inactive) | 3.81 (inactive) | -0.6 (inactive) | -0.189 (inactive) | -0.508 | 0.115 | 0.849 (inactive) | 0.713 | -1.66 | -0.532 (inactive) | 0 (inactive) | -0.0275 (inactive)
